Measured values: ChEMBL document CHEMBL1201862, “PubChem BioAssay data set” (2004)
Among all 57,000 sequences or so, about 4,000 (7%) were called active. Rule as the data show it: active = GI50 up to about 1.1 µM and inactive = higher. Only a sample is shown. Results with a measured potency or affinity are listed apart.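 Cells were grown in 96-well plates and exposed to each compound for 48 hours at five concentrations; endpoints were interpolated linearly between bracketing concentrations, or set to the highest concentration if not reached. The concentration for 50% growth inhibition is given as GI50.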

system: M14; assay: NCI tumour cell line growth inhibition, 48 h

Row | Substance | GI50 [µM]
1 | mu-(1,7-nanodiamine-N,N')bis-(cis-aminedichloroplatimum (II)), CHEMBL2146215 | 7.78
2 | cis-Bis[[(trimethylsilyl)methyl]amino]tetrachloroplatinum(IV), CHEMBL2146191 | 3.5
3 | [Bis(aminomethyl)dimethylsilane]dichloroplatinum (II), CHEMBL2146201 | 22.9
4 | [Bis(aminomethyl)diethylsilane]tetrachloroplatinum(IV), CHEMBL2146203 | 1.38
5 | [Bis(aminomethyl)tetramethylenesilane]dichloropaltinum(II), CHEMBL2146205 | 13.5
6 | [Bis(aminomethyl)ethylmethylsilane]tetrachloroplatinum(IV), CHEMBL2146192 | 2.68
7 | [Bis(aminomethyl)tetramethylenesilane]tetrachloropaltinum(IV), CHEMBL2146189 | 6.11
8 | CISPLATIN, CHEMBL11359 | 1.95
9 | [Bis(aminomethyl)dimethylsilane]tetrachloroplatinum(IV), CHEMBL2146190 | 7.45
10 | [Bis(aminomethyl)pentamethylenesilane]tetrachloropaltinum(IV), CHEMBL2146204 | 2.13
11 | [Bis(aminomethyl)pentamethylenesilane]dichloropaltinum(II), CHEMBL2146202 | 1.92
